Bioassay records (PubChem BioAssay)
FMDV antiviral: High Throughput Screening for Foot and Mouth Disease Virus Antivirals; FMDV antiviral cell-based qHTS; Potency, µM (doses to about 57.9 µM), for inactives: top-dose activity change, negative = inhibition, usual class: inhibitors; 410,000 tested, 1.2% active; AID 1159524, 2015; calls by dose curve; tested in HEK293T cells; note: read-out not given here; potency is the fitted concentration of half-maximal effect; % is set by controls: 0 for no effect and ±100 for the full control effect; nearly all actives have a fitted effect of over 45% in size
LASV entry inh: qHTS for Inhibitors of binding or entry into cells for Lassa Virus. Lassa virus pseudotype entry inhibition, cell reporter. Potency, µM (titrated, usually from 37.9 µM), without a hit: top-dose activity change, negative = inhibition, hits mostly inhibitors. 300,000 tested, 1.2% active. AID 540256, 2011; calls by dose curve; tested in HEK293 cells; note: potency is the fitted concentration of half-maximal effect; % is set by controls: 0 for no effect and ±100 for the full control effect; nearly all actives have a fitted effect of over 50% in size
HCV inhibitor: qHTS Assay for Inhibitors of Hepatitis C Virus (HCV); Potency, µM (doses to about 41.8 µM), for inactives: top-dose activity change, negative = inhibition, actives largely listed as inhibitors; Huh7.5.1 HCVcc-Cre infection, luciferase reporter, 44 h; 340,000 tested, 3.4% active; active = well fitted inhibition curve with a large enough effect; inconclusive = small, poorly fitted or top-dose-only effect, or another doubt; inactive = no such curve, though single readings can be large or run the other way; note: potency is the fitted concentration of half-maximal effect; % is set by controls: 0 for no effect and ±100 for the full control effect
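Infectious HCVcc-Cre (~0.5 moi) was added to cells just after compound, with cells seeded 4 h earlier at 1,000 per well. Luciferase activity after 44 h culture reported infection; substrate was incubated 15 min at room temperature before reading.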
MARV entry inh: qHTS for inhibitors of binding or entry into cells for Marburg Virus; Marburg virus pseudotyped entry inhibition, cell reporter; Potency, µM (highest dose often 37.8 µM), for the others: at the highest dose activity change, negative = inhibition, most hits filed as inhibitors; 300,000 tested, 1.8% active; AID 540276, 2011; calls by dose curve; tested in HEK293 cells; note: potency is the fitted concentration of half-maximal effect; % is set by controls: 0 for no effect and ±100 for the full control effect
Cycloheximide cs: Cycloheximide Counterscreen for Small Molecule Inhibitors of Shiga Toxin. cell reporter, cycloheximide protein synthesis inhibition counterscreen. AID 2314, 2010. max response, %. 300,000 tested, 12% active; in the data active = max response mostly above about 13%, no sharp cut-off; inactive = mostly below about 14%; note: read at 38.3 µM for the half of the compounds with a filed dose; 0% is about no effect
Shiga inhibitor: A qHTS for Small Molecule Inhibitors of Shiga Toxin; Vero cells, Shiga toxin protein synthesis inhibition reporter; inhibition, % at 38.7 µM; 290,000 tested, 9.2% active; AID 2315, 2010; in the data active = inhibition mostly above about 28%, no sharp cut-off; inactive = mostly below about 43%; note: 0% is about no effect
Active calls of the source: *; u = inconclusive; x = not tested or not shown; + = active, no number; [ ] = remark or other dose. Shown are actives, neighbours in structure and some others; about 13% of the full set was active somewhere.

SMILES	FMDV antiviral	LASV entry inh	HCV inhibitor	MARV entry inh	Cycloheximide cs	Shiga inhibitor
Cc1cc(C)c2c(N)c(-c3nc4ccccc4[nH]3)sc2n1	56%	u	-1%	-30%	45*	81*
Cn1cc(C(=O)c2ccc(Cl)cc2Cl)cc1C(=O)O	-2%	22%	16%	u	-4	-12
CCOC(=O)c1c(-c2ccccc2)csc1NC(=O)c1nn(CC)cc1Br	x	u	u	10µM*	-1	9
O=C(NCCC1=CCCCC1)c1ccc(Br)o1	46%	-5%	0%	u	28*	84*
COc1ccc(C(=O)NCCC2=CCCCC2)cc1OC	34%	6%	-4%	u	46*	75*
NC(=S)N/N=C/c1c[nH]c2ccccc12	-5%	x	u	x	6	38
O=C1CSC(c2ccccc2)N1Nc1nc(N2CCOCC2)nc(N2CCOCC2)n1 (stereo unspecified)	5%	u	2%	-15%[46.1 µM]	5	-5
CCOC(=O)C1=C(O)c2ccccc2C(=O)/C1=C\c1ccc(CC)cc1	u	u	u	2.1µM*	31*	58*
COc1ccc(CC(=O)NC(=S)Nc2ccc(S(N)(=O)=O)cc2)cc1	-20%	25%	-1%	u	2	-9
CCCn1nnc(NC(=O)COc2cc(C)ccc2C(C)C)n1	-1%	-24%	u	3%	-2	-7
O=C(CSc1ccc(-c2ccc(F)cc2)nn1)NCc1ccco1	-15%	1%	0%	u	-4	14
CCOC(=O)c1cnc(-n2nc(C)cc2C)nc1NNc1ncc(-c2ccccc2)cn1	-20%	u	u	11µM*	-1	16
COc1ccccc1Oc1ccc2c(c1)C(=O)N(c1cccc(O)c1)C2=O	2%	u	22%	10%	28*	38*
CC(=O)c1ccc(Nc2nc(-c3ccccc3)nc3ccccc23)cc1	-27%	-1%[46.1 µM]	u	-6%[46.1 µM]	x	x
CCCCNS(=O)(=O)c1cc(-c2nn(C)c(=O)c3ccccc23)ccc1C	32%	u	u	u	2	-5
S=C(c1cn(CCOc2cccc3ccccc23)c2ccccc12)N1CCCC1	u	-17%	u	-21%	-4	-9
C=CCNC(=S)NNC(=O)c1cc(O)ccc1O	44%	15%[46.1 µM]	-5%	25%[46.1 µM]	-2	-7
CCC(CO)Oc1cc(NCc2cc(C)cc(C)c2)c2ncn(C(C)C)c2c1 (stereo unspecified)	-2%	x	1.6µM*	x	x	x
COc1ccc(C2CC(c3ccc(Cl)cc3)=NN2C(C)=O)cc1 (stereo unspecified)	19%	-18%	u	-24%	34*	30*
COC(=O)c1ccc2c(c1)C(C)(C)C(/C=C/c1ccc(OC)c(OC)c1OC)=[N+]2C	16µM*	u	10µM*	u	-11	-28
Cn1c(CO)cnc1SCc1ccc(Cl)cc1	32%	0%	11%	4%	20*	25
Cc1ccc2nc(N(Cc3cccnc3)C(=O)c3ccc4c(c3)OCCO4)sc2c1	36%	19%[46.1 µM]	x	x	x	x
Cc1ccc2nc(-c3ccccc3)c(Cc3cccc(Cl)c3)n2c1	2%	x	x	x	x	x
Cc1ccc(NC(=O)c2csnn2)c(C)c1	21%	25%	8%	1%	22*	32
COc1cccc(/C=C/C(=O)OCC(=O)Nc2cccc(S(=O)(=O)N3CCCCC3)c2)c1OC	-13%	2%	2%	-5%	13	61*
SMILES	FMDV antiviral	LASV entry inh	HCV inhibitor	MARV entry inh	Cycloheximide cs	Shiga inhibitor
O=C(NCC(=O)N1CCCCCCC1)c1ccccc1Br	29%	-1%	15%	-4%	x	x
CCc1ccc(C(=O)NNc2cc(Cl)cc(Cl)c2)cc1	0%	u	-14%	u	10	9
Cc1ccccc1-c1noc(-c2cc3ccccc3oc2=O)n1	12%	24%[46.1 µM]	x	x	x	x
COc1cccc(S(=O)(=O)c2nc(C)c3c(n2)CCC3)c1	13µM*	x	4%	x	2	11
O=C(Nc1cccnc1)c1ccc(N2CCCC2)c([N+](=O)[O-])c1	44%	12%	11µM*	22%[46.1 µM]	29*	48
Cc1ccc(C)c(S(=O)(=O)N2CCN(c3nc(CN4CCOCC4)nc4sc(C)c(C)c34)CC2)c1	-7%	x	u	x	x	x
O=C(COc1ccccc1-c1ccccc1)N/N=C/c1cccnc1	-3%	x	u	x	-6	-16
CCOC(=O)N1CCN(Cc2nc3c(c(=O)[nH]c(=O)n3C)n2Cc2cc(C)ccc2C)CC1	-6%	-11%	3%	-6%	-3	-10
CCOC(=O)CC1C(=O)NCCN1C(=O)Nc1ccc(Cl)cc1 (stereo unspecified)	-19%	15%	8%	18%	2	-1
O=C(CCCN=C1NS(=O)(=O)c2ccccc21)OCc1cc([N+](=O)[O-])cc2c1OCOC2	-14%	x	-11%	x	-3	-5
Cc1nc2cc(-c3cccc(Cl)c3)nn2c(N2CCN(C(=O)c3ccco3)CC2)c1C	x	x	x	0%	28*	102*
Cn1cc(C(=O)c2ccc(Cl)cc2Cl)cc1C(=O)N/N=C(\N)COc1ccc(Cl)cc1	u	u	13µM*	u	-2	-8
COc1ccc(/C=N\NC(=O)c2ccccc2F)cc1COc1ccc(F)cc1	-17%	-18%[46.1 µM]	-19%	u	2	2
O=C1CCCC2=C1C(c1ccc(OS(=O)(=O)c3ccc(Cl)cc3)cc1)C1=C(CCCC1=O)O2	-22%	-24%	13µM*	-21%	-3	-6
COC(=O)c1sccc1-c1ccc(/C=N/OC(=O)c2cccs2)o1	35%	-4%	u	-2%[46.1 µM]	-1	-7
N/C(=N/OC(=O)c1ccccc1F)c1nonc1N	29%	x	27%	x	35*	64*
CC1CCN(C(=O)c2ccc(CNS(=O)(=O)c3ccc(C(C)(C)C)cc3)cc2)CC1	-9%	x	22µM*	x	x	x
CCn1c(SCC(=O)N/N=C/c2cc(OC)c(O)c(OC)c2)nc2ccccc21	-17%	-1%	30%	2%	1	-15
O=C(Nc1ccc2c(c1)nc1n2CCOC1)c1ccccc1	11%	u	1%	-3%	31*	94*
O=C(Nc1ccc(F)cc1F)Nc1ccc(F)cc1F	5%	u	-11%	-23%[46.1 µM]	30*	86*
CC(=O)N(/N=C1\Sc2ccccc2C1=O)c1ccccc1C	11%	u	u	u	68*	91*
COC(=O)CCCC(=O)NC1CC(C)(C)Cc2c1cnn2-c1ccc(C)cc1 (stereo unspecified)	15%	u	25%	-7%[46.1 µM]	9	24
O=c1[nH]c(=O)n([C@H]2C[C@H](O)[C@@H](CO)O2)cc1F	-16%	0.29µM*	u	u	-2	18
